About 83,000 compounds went through this panel and 20% of them were active in at least one assay; those are over-represented in the sample as a whole.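 The endpoint reported here, percent growth, reads 100 for growth as untreated, 0 for no net growth and -100 for all cells dead.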 Active and inactive are the calls of the source. The calls were made as follows: active = growth percent below 10; inactive = the rest.
Tests used:
Experiment in all cases: NCI-60 one-dose screen, 48 h (100 = growth as untreated, 0 = no growth, -100 = all killed)
Conditions in all cases: 10 µM unless noted
HCT-15 colon = test system: HCT-15 colon
HT29 colon = test system: HT29 colon
SNB-75 CNS = test system: SNB-75 CNS
SNB-19 CNS = test system: SNB-19 CNS
U251 CNS = test system: U251 CNS
PC-3 prostate = test system: PC-3 prostate
UACC-62 melanoma = test system: UACC-62 melanoma
LOX IMVI melanoma = test system: LOX IMVI melanoma
SK-MEL-28 melanoma = test system: SK-MEL-28 melanoma

Measured: growth

COc1ccc(/C=N/C2=C(C#N)C(c3ccc(N(C)C)cc3)c3ccc4ccccc4c3O2)cc1 (configuration not stated)
active: SNB-75 CNS -7.87%
inactive: HCT-15 colon 38.7% | HT29 colon 48.4% | SNB-19 CNS 68% | U251 CNS 71.1% | PC-3 prostate 52.5% | UACC-62 melanoma 48.3% | LOX IMVI melanoma 37.3% | SK-MEL-28 melanoma 74.4%

N#CN1CCC[C@H]1C(=O)N1CCc2c(-c3[nH]nc4ncccc34)cccc21
active: HCT-15 colon 7.65% | HT29 colon -53.9% | SNB-75 CNS -16% | U251 CNS -27.6% | UACC-62 melanoma 7.64% | LOX IMVI melanoma 4.55%
inactive: SNB-19 CNS 17.1% | PC-3 prostate 21.6% | SK-MEL-28 melanoma 24.6%

COc1cc(/C=C/c2cc(/C=C/c3ccc(O)c(OC)c3)n(-c3c(Cl)cccc3Cl)c(=O)n2)ccc1O
inactive: HCT-15 colon 10.3% | SNB-75 CNS 49.4% | SNB-19 CNS 34.1% | PC-3 prostate 34.9% | UACC-62 melanoma 38.2% | SK-MEL-28 melanoma 17.6%
active: HT29 colon -30.4% | U251 CNS 8.54% | LOX IMVI melanoma 2.83%

CCOC(=O)c1c(C)oc2ncnc(N3CCN(C(=S)Nc4ccccc4)CC3)c12
inactive: HCT-15 colon 90.6% | HT29 colon 102% | SNB-75 CNS 80.5% | SNB-19 CNS 96.5% | U251 CNS 89.7% | PC-3 prostate 91.8% | UACC-62 melanoma 87.2% | LOX IMVI melanoma 90.7% | SK-MEL-28 melanoma 107%

CCNC(=O)Oc1ccc(/C(=C(\C)c2ccc(Cl)cc2)c2ccc(OCCN3CCCCC3)cc2)cc1
active: HCT-15 colon 2.75% | HT29 colon 0.431% | UACC-62 melanoma -45.7% | SK-MEL-28 melanoma -30.4%
inactive: SNB-75 CNS 61.7% | SNB-19 CNS 64.5% | U251 CNS 32.9% | PC-3 prostate 28.7% | LOX IMVI melanoma 10.6%

O=C(O)c1ccc(N=CC(=O)c2ccc(-c3ccccc3)cc2)cc1
inactive: HCT-15 colon 113% | HT29 colon 103% | SNB-75 CNS 109% | SNB-19 CNS 101% | U251 CNS 98.5% | PC-3 prostate 86.2% | UACC-62 melanoma 93.5% | LOX IMVI melanoma 101% | SK-MEL-28 melanoma 101%

c1ccc(CCNc2ncnc3[nH]ncc23)cc1
inactive: HCT-15 colon 105% | HT29 colon 94% | SNB-75 CNS 92.6% | SNB-19 CNS 105% | U251 CNS 94.1% | PC-3 prostate 67% | UACC-62 melanoma 86.4% | LOX IMVI melanoma 89.1% | SK-MEL-28 melanoma 114%

Cc1nn(-c2cc(=O)[nH]c3ccccc23)c(N)c1C#N
inactive: HCT-15 colon 106% | HT29 colon 107% | SNB-75 CNS 82.4% | SNB-19 CNS 102% | U251 CNS 99% | PC-3 prostate 96% | UACC-62 melanoma 99.2% | LOX IMVI melanoma 98.4% | SK-MEL-28 melanoma 109%

COc1cc2c(cc1OC)C(Sc1ccc(SC)cc1)c1c(nc(N)c(C#N)c1N)O2 (configuration not stated)
active: HCT-15 colon -71.5% | HT29 colon -55.2% | SNB-75 CNS -54.5% | SNB-19 CNS -77.9% | U251 CNS -99.3% | PC-3 prostate -75.8% | UACC-62 melanoma -61.3% | LOX IMVI melanoma -96.3% | SK-MEL-28 melanoma -55.5%

CCCCCCN(CCCCCC)CCC(O)c1ccc2ccccc2c1 (configuration not stated)
inactive: HCT-15 colon 48.1% | HT29 colon 27.7% | SNB-75 CNS 68.2% | SNB-19 CNS 78.5% | U251 CNS 62.7% | PC-3 prostate 48.6% | UACC-62 melanoma 77.3% | LOX IMVI melanoma 40.5% | SK-MEL-28 melanoma 88.1%

COc1ccc(/C=C2\Oc3cc(OCCCCN4CCCC4)ccc3C2=O)cc1
active: HCT-15 colon 9.45% | HT29 colon 6.71% | LOX IMVI melanoma -84.7%
inactive: SNB-75 CNS 98.1% | SNB-19 CNS 83.7% | U251 CNS 62.6% | PC-3 prostate 75.6% | UACC-62 melanoma 90.5% | SK-MEL-28 melanoma 107%

CN1CCN(c2nc(NCCCCNc3ccnc4cc(Cl)ccc34)c3ccccc3n2)CC1
active: HT29 colon 4.42% | U251 CNS 2.52% | LOX IMVI melanoma 2.66% | SK-MEL-28 melanoma -0.901%
inactive: HCT-15 colon 37.4% | SNB-75 CNS 76.9% | SNB-19 CNS 53.5% | PC-3 prostate 66.3% | UACC-62 melanoma 63.9%

CC(=O)c1cc2c(N)c(C(=O)Nc3cccc4ccccc34)sc2nc1C
inactive: HCT-15 colon 33.8% | SNB-75 CNS 19.8% | SNB-19 CNS 21.7% | U251 CNS 15.3% | PC-3 prostate 17.5% | UACC-62 melanoma 23.5% | LOX IMVI melanoma 41.1% | SK-MEL-28 melanoma 67.2%
active: HT29 colon 5.75%

COc1ccc(NC(=O)c2ccc(/C=C/C(=O)c3ncc[nH]3)cc2)cc1
inactive: HCT-15 colon 35.2% | SNB-75 CNS 75% | SNB-19 CNS 56.1% | U251 CNS 18.8% | PC-3 prostate 92.3% | UACC-62 melanoma 78.2% | LOX IMVI melanoma 26.9% | SK-MEL-28 melanoma 102%
active: HT29 colon 3.59%

CCN1CCN(c2nc(NCCCNc3ccnc4cc(Cl)ccc34)c3ccccc3n2)CC1
inactive: HCT-15 colon 25.8% | SNB-75 CNS 57% | SNB-19 CNS 16.5% | PC-3 prostate 37%
active: HT29 colon -16% | U251 CNS -26.7% | UACC-62 melanoma -75.6% | LOX IMVI melanoma -69.3% | SK-MEL-28 melanoma -66.4%

Cc1cc(N[C@@H]2CCC[C@H](Nc3ccnc4cc(Cl)ccc34)C2)nc(N2CCCCCC2)n1
active: HCT-15 colon -73.2% | HT29 colon -59.9% | SNB-75 CNS -83.7% | SNB-19 CNS -22.2% | U251 CNS -92.6% | PC-3 prostate -67.7% | UACC-62 melanoma -90.2% | LOX IMVI melanoma -86.3% | SK-MEL-28 melanoma -80.3%

COc1ccc(C2Nc3c(c(C(C)(C)C)nn3-c3ccccc3)C(=O)CS2)cc1 (configuration not stated)
inactive: HCT-15 colon 97.7% | HT29 colon 86.7% | SNB-75 CNS 89.2% | SNB-19 CNS 98.8% | U251 CNS 102% | PC-3 prostate 79.5% | UACC-62 melanoma 80% | LOX IMVI melanoma 94.5% | SK-MEL-28 melanoma 113%

O=C1/C(=C(/c2ccccc2)N2CCOCC2)Cc2ccccc21
inactive: SNB-75 CNS 50.3% | SNB-19 CNS 78.1% | PC-3 prostate 12.2% | UACC-62 melanoma 48.6%
active: HCT-15 colon -25.9% | HT29 colon 8.82% | U251 CNS 9.15% | LOX IMVI melanoma -58.3% | SK-MEL-28 melanoma -28.9%

COc1cc(-c2nn(C)nc2-c2cc3ccccc3s2)cc(OC)c1OC
inactive: HCT-15 colon 16.9% | SNB-75 CNS 48.1% | SNB-19 CNS 26.7% | U251 CNS 20.9% | PC-3 prostate 21.9% | UACC-62 melanoma 26% | LOX IMVI melanoma 38.3% | SK-MEL-28 melanoma 57.6%
active: HT29 colon -1.21%

Oc1ccccc1-c1nnc(CNc2ccc(Cl)cc2)o1
active: UACC-62 melanoma 8.19% | LOX IMVI melanoma 7.71%
inactive: HCT-15 colon 20.7% | HT29 colon 39.7% | SNB-75 CNS 50.3% | SNB-19 CNS 41.9% | U251 CNS 16% | PC-3 prostate 34.5% | SK-MEL-28 melanoma 32.2%

COc1cc2c(cc1-c1c(C)noc1C)ncc1nc(C3CCCC3)n([C@H](C)COC(F)F)c12
inactive: HCT-15 colon 16.8% | HT29 colon 18.3% | SNB-75 CNS 37.4% | SNB-19 CNS 49.5% | U251 CNS 39.7% | PC-3 prostate 31.8% | UACC-62 melanoma 20.7% | LOX IMVI melanoma 13.2% | SK-MEL-28 melanoma 53.8%

O=C1c2cc3c(cc2-c2c1c1ccc(F)cc1c(=O)n2C[C@H](O)[C@H](O)[C@H](O)CO)OCO3
active: HCT-15 colon 0.724% | HT29 colon -4.15% | SNB-75 CNS -36.9% | SNB-19 CNS 2.14% | U251 CNS -22.4% | PC-3 prostate 6.99% | UACC-62 melanoma -70.4% | LOX IMVI melanoma -33.5% | SK-MEL-28 melanoma -30.6%

CNc1ccc(-c2cc(=O)oc3ccc(Cl)cc23)cc1
inactive: HCT-15 colon 14.9% | SNB-75 CNS 40.9% | SNB-19 CNS 22.7% | PC-3 prostate 12.8% | UACC-62 melanoma 31.7% | LOX IMVI melanoma 24.1% | SK-MEL-28 melanoma 58.5%
active: HT29 colon -2.77% | U251 CNS 8.91%

CCN(CC)CCCCNc1c2ccc(Cl)cc2nc2ccc(OC)cc12
active: HCT-15 colon -21.2% | HT29 colon 3.91% | SNB-75 CNS -95.3% | SNB-19 CNS 1.53% | U251 CNS -9.07% | PC-3 prostate -45.9% | UACC-62 melanoma -30.8% | LOX IMVI melanoma -57.3% | SK-MEL-28 melanoma -82.5%

O=C(/C=C/C=C/c1ccc2c(c1)OCO2)N/N=C\c1ccc(O)cc1O
active: LOX IMVI melanoma 9.69%
inactive: HCT-15 colon 17% | HT29 colon 48.1% | SNB-75 CNS 64% | SNB-19 CNS 49.3% | U251 CNS 31.3% | PC-3 prostate 38% | UACC-62 melanoma 14.3% | SK-MEL-28 melanoma 42.1%

CC1CCNC(C)C1 (configuration not stated)
inactive: HCT-15 colon 108% | HT29 colon 110% | SNB-75 CNS 86.5% | SNB-19 CNS 114% | U251 CNS 108% | PC-3 prostate 90.3% | UACC-62 melanoma 102% | LOX IMVI melanoma 100% | SK-MEL-28 melanoma 115%

CCN1CCC2(CC1)NC(=O)c1c(c3ccc(Cl)c(Cl)c3n1C)C2C#N (configuration not stated)
active: HT29 colon 7.28% | UACC-62 melanoma -83.2% | SK-MEL-28 melanoma -100%
inactive: HCT-15 colon 14.3% | SNB-75 CNS 51.2% | SNB-19 CNS 84.9% | U251 CNS 57% | PC-3 prostate 47.1% | LOX IMVI melanoma 30.6%

COc1ccc(-c2nn(-c3ccc(Cl)cc3)cc2-c2nc3ccccc3[nH]2)cc1
inactive: HCT-15 colon 103% | HT29 colon 84.5% | SNB-75 CNS 76.6% | SNB-19 CNS 91.9% | U251 CNS 104% | PC-3 prostate 81.5% | UACC-62 melanoma 75.8% | LOX IMVI melanoma 82.1% | SK-MEL-28 melanoma 99.5%
